Assay results: PubChem BioAssay (NCATS)
Records with an inconclusive call do not appear. Activity calls are given as the source filed them. Unless noted, calls come from the whole dose curve; as a rule, active = well fitted curve in either direction with a large enough effect (not every such curve was filed as active); inconclusive = small, poorly fitted or top-dose-only effect, or another doubt; inactive = flat fitted curve, though single readings scatter.

Tests used:
[1] = target: Lysosomal acid glucosylceramidase (Homo sapiens) (UniProt P04062); assay: Glucocerebrosidase-p2 (AID 348; in the data active = potency below about 10 µM; note: potency is the fitted concentration of half-maximal effect); conditions: purified GBA, blue fluorogenic substrate, 40 min
Summary of the method: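 Compounds titrated from 0.6 nM upwards against 0.2 nM enzyme in pH 5.9 citric acid/KH2PO4, taurocholate, tween-20; blue fluorogenic substrate 80 uM, 40 min room temperature, stopped and read Ex 365/Em 440 for AC50.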

[2] = AP1 Signaling Pathway (AID 357); conditions: ME-180 AP-1-bla reporter, EGF-induced, beta-lactamase ratio, 5 h; at 7.69 µM (top of the series) unless noted;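 note: ME-180 reporter cells stimulated with EGF at its EC50 level; % is set by controls: 0 for no effect and ±100 for the full control effect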
Summary of the method: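 AP-1-bla ME-180 cells, Opti-MEM + 0.5% dialyzed FBS, plated overnight 37 °C. Cpd titration + EC50 EGF, 5 h 37 °C. CCF4 2.5 h RT; ex 405, em 460/530 ratio → %activity, AC50.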

[3] = target: Cytochrome P450 1A2 (Homo sapiens) (UniProt P05177); assay: p450-cyp1a2 (AID 410; calls by dose curve; note: potency is the fitted concentration of half-maximal effect;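 for activity change, negative = inhibition: -100% = full effect of reference inhibitor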); conditions: recombinant CYP1A2, luciferin-ME demethylation, luminescence; series mostly up to 11.4 µM
Summary of the method: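 Human CYP1A2 (20nM) demethylated Luciferin-ME at its Km (100uM) in 100mM KPO4. After 10 min compound preincubation, NADPH regeneration ran the reaction 60 min at room temperature. Luciferin was read by luminescence, normalized to 57 uM furafylline.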

[4] = NFAT Signaling Pathway (AID 444); conditions: Jurkat NFAT-bla M1, carbachol, beta-lactamase ratio, 5 h; at 7.69 µM (top of the series) unless noted;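 note: carbachol stimulus at about its EC50 of 1 µM final; % is set by controls: 0 for no effect and ±100 for the full control effect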
Summary of the method: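 Jurkat cells carrying an NFAT-driven β-lactamase reporter and co-transfected muscarinic M1 receptor were treated with compound plus carbachol (1 uM final, an EC50 level) for 5 h at 37 °C. CCF4 loading followed for 1 h at RT; 460/530 nm ratio gave %activity.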

[5] = Stat Signaling Pathway (AID 446); conditions: ME-180 SIE beta-lactamase reporter, IL-6 stimulated, 5 h; at 7.69 µM (top of the series) unless noted;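 note: ME-180 cervical cancer cells given 40 pM IL-6 alongside compound; SIE-controlled beta-lactamase reporter measured as 460/530 nm FRET emission ratio; % is set by controls: 0 for no effect and ±100 for the full control effect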
Summary of the method: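 Reporter line: ME-180 cervical carcinoma, SIE-beta-lactamase. Treatment: compound with 40 pM IL-6, 5 hrs, 37 C, in low-serum OPTI-MEM with 10 mM HEPES pH 7.3. Detection: 460/530 nm fluorescence.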

[6] = target: Glucocorticoid receptor (Homo sapiens) (UniProt P04150); assay: GR-GFP Redistribution (AID 450;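 active = compounds whose dose series gives a full or clear partial fitted curve of increased nuclear translocation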; note: potency is the fitted concentration of half-maximal effect); conditions: U2OS GR-GFP nuclear translocation, laser cytometry, 2 h
[7] = target: Glucocorticoid receptor (Homo sapiens) (UniProt P04150); assay: GR-EFC Redistribution (AID 451; calls by dose curve; note: potency is the fitted concentration of half-maximal effect); conditions: CHO-K1 GR-EFC translocation, beta-gal luminescence, 2 h
Summary of the method: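 CHO-K1 cells stably expressing nuclear-localized β-gal enzyme acceptor and GR fused C-terminally to the enzyme donor fragment; ligand-driven nuclear translocation restores β-gal by complementation. Compounds titrated up to 46 uM final, 2 h at 37 °C; luminescence read.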

[8] = target: Mitogen-activated protein kinase 10 (Mus musculus) (UniProt Q61831); assay: JNK3 AlphaScreen Assay (AID 530); conditions: JNK3 lysate, c-Jun phosphorylation; series mostly up to 11.4 µM;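 note: kinase came from lysate of stimulated human HepG2 cells; signal reports phosphorylation of biotinylated GST-cJun 1-79 at Ser73 with 10 µM ATP; % is set by controls: 0 for no effect and ±100 for the full control effect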
Summary of the method: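 JNK3 came from HepG2 lysates pre-activated with IL-1beta and TNF-alpha and phosphorylated biotinylated GST-cJun (1-79) at 10 uM ATP, pH 7.6, room temperature. Compounds were titrated. AlphaScreen signal used anti-phospho-cJun (Ser73) antibody.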

[9] = target: 3',5'-cyclic-AMP phosphodiesterase 4B (Homo sapiens) (UniProt Q07343); assay: qHTS Assay for Inhibitors of PDE-IV (AID 607; active = well fitted activation curve with a large enough effect in the main read-out, with a control signal flat, not every such curve was filed as active; note: % of control where 0% means no effect); conditions: HEK293 ACTOne CNG channel cells, membrane potential fluorescence; series mostly up to 22.9 µM
Summary of the method: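 Cell-based read-out of cAMP via a modified cyclic nucleotide-gated channel and membrane potential dye (535/590 nm) in HEK293 cells expressing PDE4 endogenously. Compounds tested up to 22.9 uM final; 100 uM RO 20-1724 reference.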

Sequence of Lysosomal acid glucosylceramidase (Homo sapiens) (P04062 whole entry, looked up): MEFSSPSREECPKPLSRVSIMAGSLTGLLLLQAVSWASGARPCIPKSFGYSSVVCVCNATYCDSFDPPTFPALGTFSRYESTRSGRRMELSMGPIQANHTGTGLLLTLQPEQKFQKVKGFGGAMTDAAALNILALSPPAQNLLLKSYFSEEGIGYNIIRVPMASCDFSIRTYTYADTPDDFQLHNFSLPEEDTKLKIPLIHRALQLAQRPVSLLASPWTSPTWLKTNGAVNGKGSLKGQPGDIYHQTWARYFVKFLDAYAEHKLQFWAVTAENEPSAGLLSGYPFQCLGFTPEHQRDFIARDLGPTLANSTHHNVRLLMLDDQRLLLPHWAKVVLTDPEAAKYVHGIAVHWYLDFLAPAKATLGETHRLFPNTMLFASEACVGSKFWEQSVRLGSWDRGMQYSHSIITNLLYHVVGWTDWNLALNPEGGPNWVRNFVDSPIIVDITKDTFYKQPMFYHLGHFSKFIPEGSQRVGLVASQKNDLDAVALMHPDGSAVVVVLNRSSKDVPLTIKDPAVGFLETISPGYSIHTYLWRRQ
Sequence of 3',5'-cyclic-AMP phosphodiesterase 4B (Homo sapiens) (Q07343 whole entry, looked up): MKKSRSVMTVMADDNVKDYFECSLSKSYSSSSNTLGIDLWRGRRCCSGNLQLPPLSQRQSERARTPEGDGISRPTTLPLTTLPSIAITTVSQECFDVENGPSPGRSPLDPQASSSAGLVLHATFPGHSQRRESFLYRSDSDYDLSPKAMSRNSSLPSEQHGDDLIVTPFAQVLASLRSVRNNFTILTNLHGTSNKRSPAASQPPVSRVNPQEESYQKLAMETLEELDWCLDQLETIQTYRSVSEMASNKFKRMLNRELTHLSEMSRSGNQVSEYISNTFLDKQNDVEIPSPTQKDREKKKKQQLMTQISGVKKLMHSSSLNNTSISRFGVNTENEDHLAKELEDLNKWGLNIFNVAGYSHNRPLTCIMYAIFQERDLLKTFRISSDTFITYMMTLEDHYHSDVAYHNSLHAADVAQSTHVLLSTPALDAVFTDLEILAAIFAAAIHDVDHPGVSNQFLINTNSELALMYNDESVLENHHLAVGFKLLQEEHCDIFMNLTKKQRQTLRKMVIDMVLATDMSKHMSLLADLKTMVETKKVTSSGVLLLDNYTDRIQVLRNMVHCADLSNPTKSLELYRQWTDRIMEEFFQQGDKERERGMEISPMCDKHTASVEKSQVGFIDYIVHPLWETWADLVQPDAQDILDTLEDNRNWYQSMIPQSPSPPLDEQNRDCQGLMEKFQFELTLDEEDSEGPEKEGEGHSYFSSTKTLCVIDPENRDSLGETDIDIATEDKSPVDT
Sequence of Glucocorticoid receptor (Homo sapiens) (P04150 whole entry, looked up, the tested form may be a part): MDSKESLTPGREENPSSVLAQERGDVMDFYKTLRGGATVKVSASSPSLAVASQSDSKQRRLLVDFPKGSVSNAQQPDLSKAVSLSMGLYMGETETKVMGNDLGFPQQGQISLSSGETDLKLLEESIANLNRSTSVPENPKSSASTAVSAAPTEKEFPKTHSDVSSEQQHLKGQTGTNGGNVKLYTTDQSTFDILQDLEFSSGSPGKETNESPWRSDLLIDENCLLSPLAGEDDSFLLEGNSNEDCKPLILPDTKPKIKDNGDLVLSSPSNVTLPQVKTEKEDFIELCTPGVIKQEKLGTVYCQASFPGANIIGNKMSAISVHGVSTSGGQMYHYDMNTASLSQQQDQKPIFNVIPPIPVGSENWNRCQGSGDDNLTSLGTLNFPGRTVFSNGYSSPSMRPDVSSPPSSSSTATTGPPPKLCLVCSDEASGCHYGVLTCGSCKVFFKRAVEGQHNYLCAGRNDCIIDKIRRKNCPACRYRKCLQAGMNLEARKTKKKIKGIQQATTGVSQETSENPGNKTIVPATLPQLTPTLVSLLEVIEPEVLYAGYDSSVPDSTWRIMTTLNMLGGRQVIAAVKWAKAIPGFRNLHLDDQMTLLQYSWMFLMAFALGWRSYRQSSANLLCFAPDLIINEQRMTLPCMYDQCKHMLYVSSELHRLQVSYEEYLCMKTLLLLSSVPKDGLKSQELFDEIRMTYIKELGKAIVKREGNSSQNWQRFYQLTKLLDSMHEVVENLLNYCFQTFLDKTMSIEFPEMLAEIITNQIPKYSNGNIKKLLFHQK
Sequence of Cytochrome P450 1A2 (Homo sapiens) (P05177 whole entry, looked up): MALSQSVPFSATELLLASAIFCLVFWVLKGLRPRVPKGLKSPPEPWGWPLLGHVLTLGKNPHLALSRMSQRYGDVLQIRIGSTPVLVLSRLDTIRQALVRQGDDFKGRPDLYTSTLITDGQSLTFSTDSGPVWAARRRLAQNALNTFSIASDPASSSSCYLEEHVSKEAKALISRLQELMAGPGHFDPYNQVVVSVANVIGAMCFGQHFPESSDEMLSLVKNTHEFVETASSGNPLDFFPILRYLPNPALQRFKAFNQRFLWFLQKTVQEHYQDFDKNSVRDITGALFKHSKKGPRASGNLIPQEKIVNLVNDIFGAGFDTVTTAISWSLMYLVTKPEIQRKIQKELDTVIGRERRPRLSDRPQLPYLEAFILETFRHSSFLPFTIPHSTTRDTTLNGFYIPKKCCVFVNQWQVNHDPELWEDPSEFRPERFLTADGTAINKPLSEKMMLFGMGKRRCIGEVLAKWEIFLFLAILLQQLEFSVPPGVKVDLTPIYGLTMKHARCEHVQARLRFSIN

Nc1cccc2cc(S(=O)(=O)Nc3ccc(C(=O)O)cc3)ccc12
inactive: Potency [1] > 11.4 µM | activity change, negative = inhibition [2] -0.623% | Potency [3] | activity change, negative = inhibition [4] 12.7% | activity, negative = inhibition [5] -1.24% | Potency [6] > 46 µM | Potency [7] > 9.22 µM | Potency [8] | Potency [9]

O=C(O)c1c[nH]c2cc(OCc3ccccc3)ccc2c1=O
inactive: Potency [1] > 11.4 µM | activity change, negative = inhibition [2] -8.18% | Potency [3] | activity change, negative = inhibition [4] 5.14% | activity, negative = inhibition [5] -8.65% | Potency [6] > 46 µM | Potency [7] > 9.22 µM | Potency [8] | Potency [9]

N#C/C(=C\N1CCNC1=S)C(=O)c1ccc2ccccc2c1
active: Potency [3] 1.58 µM
inactive: Potency [1] > 11.4 µM | activity change, negative = inhibition [2] -19.2% | activity change, negative = inhibition [4] 5.58% | activity, negative = inhibition [5] -8.82% | Potency [6] > 46 µM | Potency [7] > 9.22 µM | Potency [8] | Potency [9]

Oc1cc(O)c2c(c1)O[C@@H](c1ccc(O)c(O)c1)[C@H](O[C@@]1(c3cc(O)c(O)c(O)c3)Oc3cc(O)cc(O)c3[C@H](O)[C@@H]1O)C2
inactive: Potency [1] > 11.4 µM | activity change, negative = inhibition [2] 9.41% | Potency [3] | activity change, negative = inhibition [4] 13.8% | activity, negative = inhibition [5] -22.3% | Potency [6] > 46 µM | Potency [7] > 9.22 µM | Potency [8] | Potency [9]

CC(=O)/C(=N\N=C(N)N)c1ccccc1
inactive: Potency [1] > 11.4 µM | activity change, negative = inhibition [2] 8.04% | activity change, negative = inhibition [3] -17.2% [at 2.29 µM] | activity change, negative = inhibition [4] -0.66% | activity, negative = inhibition [5] 7.52% | Potency [6] > 46 µM | Potency [7] > 9.22 µM | Potency [8] | Potency [9]

O=C1COC(c2ccccc2O)=NN1CCCN1CCCC1
inactive: Potency [1] > 11.4 µM | activity change, negative = inhibition [2] 5.73% | Potency [3] | activity change, negative = inhibition [4] -11.6% | activity, negative = inhibition [5] 5.21% | Potency [6] > 46 µM | Potency [7] > 9.22 µM | Potency [8] | Potency [9]

Cc1nc(CN2CCCCC2)c(O)c(=O)[nH]1
inactive: Potency [1] > 11.4 µM | activity change, negative = inhibition [2] -7.91% | Potency [3] | activity change, negative = inhibition [4] 12.6% | activity, negative = inhibition [5] -9.62% | Potency [6] > 46 µM | Potency [7] > 9.22 µM | Potency [8] | Potency [9]

C[C@H]1CN(CCO)CCN1c1ccccc1
inactive: Potency [1] > 11.4 µM | activity change, negative = inhibition [2] 11.5% | Potency [3] | activity change, negative = inhibition [4] -5.83% | activity, negative = inhibition [5] 7.5% | Potency [6] > 46 µM | Potency [7] > 9.22 µM | Potency [8] | Potency [9]

Nc1ccc(N=Nc2c(S(=O)(=O)O)cc3ccccc3c2S(=O)(=O)O)cc1
inactive: Potency [1] > 11.4 µM | activity change, negative = inhibition [2] -5.64% | activity change, negative = inhibition [3] -20.9% [at 2.29 µM] | activity change, negative = inhibition [4] 11.9% | activity, negative = inhibition [5] 6.7% | Potency [6] > 46 µM | Potency [7] > 9.22 µM | Potency [8] | Potency [9]

Cc1ccc(N2CCN(CCC(=O)O)CC2)cc1
inactive: Potency [1] > 11.4 µM | activity change, negative = inhibition [2] 4.25% | Potency [3] | activity change, negative = inhibition [4] 2.05% | activity, negative = inhibition [5] 2.74% | Potency [6] > 46 µM | Potency [7] > 9.22 µM | Potency [8] | Potency [9]

C[C@H]1CCCC2(CC[N+](C)(CCC[N+](C)(C)C)CC2)C1 (stereo partly specified)
inactive: Potency [1] 11.6 µM | activity change, negative = inhibition [2] 14.2% | Potency [3] | activity change, negative = inhibition [4] -5.86% | activity, negative = inhibition [5] 1.53% | Potency [6] > 46 µM | Potency [7] > 9.22 µM | Potency [8] | Potency [9]

Cc1cc([N+](=O)[O-])c(C)c(Br)c1C
active: Potency [3] 1 µM
inactive: Potency [1] > 11.4 µM | activity change, negative = inhibition [2] 3.15% | activity change, negative = inhibition [4] -7.3% | activity, negative = inhibition [5] 6.97% | Potency [6] > 46 µM | Potency [7] > 9.22 µM | Potency [8] | Potency [9]

CS[C@@H](CC(=O)O)C(=O)O
inactive: Potency [1] > 11.4 µM | activity change, negative = inhibition [2] 2.29% | Potency [3] | activity change, negative = inhibition [4] 3.57% | activity, negative = inhibition [5] 2.44% | Potency [6] > 46 µM | Potency [7] > 9.22 µM | Potency [8] | Potency [9]

O=C(O)[C@@H](O)c1ccc(F)cc1
inactive: Potency [1] > 11.4 µM | activity change, negative = inhibition [2] 26.9% | Potency [3] | activity change, negative = inhibition [4] 11% | activity, negative = inhibition [5] 8.22% | Potency [6] > 46 µM | Potency [7] > 9.22 µM | Potency [8] | Potency [9]
